This is an account of results in PubChem BioAssay AID588496 (NMMLSC, 2011).

Molecules are shown by their SMILES. The list shows a part of the results. Calls of active or inactive are those of the source.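 How the source made its calls: active means compounds that dim the fluorescent label, raw bead signal shifting by over 33 units between lowest and highest dose; inactive means the rest.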

The nature of this assay: quenchers of FAM-labeled RNA aptamer fluorescence, dose response, artefact control for GRK2 aptamer binding project, biochemical, powder set 1, flow cytometry (AID 588496). The settings on record: Bead-bound FAM RNA aptamer fluorescence quenching; MCF span: fluorescence change max-min concentration, stronger effect = higher value; fluorescence ratio to DMSO: at 11.1 µM, stronger effect = lower value.

As to `COc1ccc(Cl)cc1NC(=O)CCS(=O)(=O)c1ccc(Br)cc1`, the MCF span is -1.1 and the fluorescence ratio to DMSO is 98% (inactive).

For `O=C(CCS(=O)(=O)c1ccc(Br)cc1)NCCc1ccc(Cl)cc1`, the MCF span came out at 3.2 and the fluorescence ratio to DMSO is 99% (inactive).
